One sequence from paper PMC7862700, “An all-to-all approach to the identification of sequence-specific readers for epigenetic DNA modifications on cytosine” can be followed below.

Holding throughout (test): DAPPL (digital affinity profiling via proximity ligation, sequencing); 10 mM Tris-HCl pH 7.5, 50 mM NaCl, 1 mM DTT, 4% glycerol, room temperature, 30 min; GST-TFs on glutathione beads, 16-mer random dsDNA library, 0.1% formaldehyde crosslink after washing; high values mean tight binding
One assay has as its target T1, FEV (Homo sapiens, UniProt Q99581 1-238).
T1 sequence: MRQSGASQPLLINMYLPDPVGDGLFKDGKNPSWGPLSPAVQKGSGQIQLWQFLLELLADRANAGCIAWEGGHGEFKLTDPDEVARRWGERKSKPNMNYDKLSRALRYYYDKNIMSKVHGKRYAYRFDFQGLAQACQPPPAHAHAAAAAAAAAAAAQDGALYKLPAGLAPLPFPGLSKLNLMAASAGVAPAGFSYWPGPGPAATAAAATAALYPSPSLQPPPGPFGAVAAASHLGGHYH
To be noted: protein: recombinant; tags: N-terminal GST; dsDNA, one strand shown. In short, it runs like this: (§1)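 Binding signal is each hexamer's read frequency for a factor divided by its frequency in the tag-only sample. The factors were GST-fused human transcription factors from yeast, captured on glutathione beads, DNA-barcoded and pooled with that sample. Pools were incubated with 200 nmole of a random double-stranded 16-mer DNA library in Tris/NaCl/DTT/glycerol buffer at room temperature for 30 min, then washed, crosslinked with 0.1% formaldehyde, proximity-ligated with BsaI/T4 ligase (1 h, 37 °C), PCR-amplified and sequenced on an Illumina NextSeq500.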

In the next assay the target is ETV5 (Homo sapiens, UniProt P41161 1-510). To be noted: protein: recombinant; tags: N-terminal GST; dsDNA, one strand shown. In short, it runs like this:
as §1

Another assay deals with HSF1 (Homo sapiens, UniProt Q00613 1-529). To be noted: protein: recombinant; tags: N-terminal GST; chain copies: 3; dsDNA, one strand shown. In short, it runs like this:
as §1

For another assay, the target named is T2, SPIC (Homo sapiens, UniProt Q8N5J4 1-248).
T2 sequence: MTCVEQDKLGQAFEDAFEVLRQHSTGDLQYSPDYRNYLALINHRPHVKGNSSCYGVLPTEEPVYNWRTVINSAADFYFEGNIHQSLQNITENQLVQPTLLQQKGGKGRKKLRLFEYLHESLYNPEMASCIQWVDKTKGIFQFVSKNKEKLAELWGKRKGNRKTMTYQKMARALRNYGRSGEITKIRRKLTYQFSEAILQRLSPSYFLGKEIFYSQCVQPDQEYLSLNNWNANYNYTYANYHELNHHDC
To be noted: protein: recombinant; tags: N-terminal GST; dsDNA, one strand shown. In short, it runs like this:
as §1

The next assay concerns the target ELF4 (Homo sapiens, UniProt Q99607 1-663). To be noted: protein: recombinant; tags: N-terminal GST; dsDNA, one strand shown. In short, it runs like this:
as §1

A further assay has as its target T3, ELK4 (Homo sapiens, UniProt P28324-2 1-405).
T3 sequence: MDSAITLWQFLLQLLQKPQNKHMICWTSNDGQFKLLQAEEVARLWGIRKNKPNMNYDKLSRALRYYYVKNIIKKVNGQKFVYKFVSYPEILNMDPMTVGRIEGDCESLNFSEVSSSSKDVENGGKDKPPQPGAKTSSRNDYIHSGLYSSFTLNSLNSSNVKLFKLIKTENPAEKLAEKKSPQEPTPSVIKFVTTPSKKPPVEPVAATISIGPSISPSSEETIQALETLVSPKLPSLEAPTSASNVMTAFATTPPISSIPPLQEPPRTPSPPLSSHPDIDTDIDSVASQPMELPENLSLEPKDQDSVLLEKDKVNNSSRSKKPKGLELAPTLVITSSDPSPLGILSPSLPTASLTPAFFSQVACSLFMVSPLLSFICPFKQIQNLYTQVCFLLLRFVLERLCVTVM
To be noted: protein: recombinant; tags: N-terminal GST; dsDNA, one strand shown. The procedure, abridged:
as §1

Another assay concerns the target T4, ETV2 (Homo sapiens, UniProt O00321 1-342).
T4 sequence: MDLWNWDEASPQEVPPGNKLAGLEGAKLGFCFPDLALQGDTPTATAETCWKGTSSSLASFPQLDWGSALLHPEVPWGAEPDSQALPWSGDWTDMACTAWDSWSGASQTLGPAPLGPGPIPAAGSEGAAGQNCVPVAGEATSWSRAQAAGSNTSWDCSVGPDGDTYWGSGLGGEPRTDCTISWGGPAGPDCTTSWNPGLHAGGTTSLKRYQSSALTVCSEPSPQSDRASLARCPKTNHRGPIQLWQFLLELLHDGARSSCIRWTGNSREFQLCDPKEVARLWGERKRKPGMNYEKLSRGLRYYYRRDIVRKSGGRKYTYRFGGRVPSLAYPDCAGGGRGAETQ
To be noted: protein: recombinant; tags: N-terminal GST; dsDNA, one strand shown. The procedure, abridged: as §1

The target in the next assay is T5, ELF3 (Homo sapiens, UniProt P78545 1-371).
T5 sequence: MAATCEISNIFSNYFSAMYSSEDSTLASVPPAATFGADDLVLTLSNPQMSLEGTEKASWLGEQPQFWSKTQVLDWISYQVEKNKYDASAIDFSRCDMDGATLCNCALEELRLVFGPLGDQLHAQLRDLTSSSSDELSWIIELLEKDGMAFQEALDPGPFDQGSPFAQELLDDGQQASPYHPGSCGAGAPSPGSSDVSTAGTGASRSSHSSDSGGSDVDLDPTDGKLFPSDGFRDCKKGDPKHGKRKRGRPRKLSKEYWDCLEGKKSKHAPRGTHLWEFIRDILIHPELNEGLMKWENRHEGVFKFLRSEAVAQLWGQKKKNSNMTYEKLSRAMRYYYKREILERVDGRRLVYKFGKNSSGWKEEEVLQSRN
To be noted: protein: recombinant; tags: N-terminal GST; dsDNA, one strand shown. The procedure, abridged: as §1

Another assay concerns the target CRX (Homo sapiens, UniProt O43186 1-299). To be noted: protein: recombinant; tags: N-terminal GST; dsDNA, one strand shown. In short, it runs like this: as §1
The next assay deals with ETV1 (Homo sapiens, UniProt P50549 1-477). To be noted: protein: recombinant; tags: N-terminal GST; dsDNA, one strand shown. In short, it runs like this: as §1
Chain of ETV1 (P50549 whole entry): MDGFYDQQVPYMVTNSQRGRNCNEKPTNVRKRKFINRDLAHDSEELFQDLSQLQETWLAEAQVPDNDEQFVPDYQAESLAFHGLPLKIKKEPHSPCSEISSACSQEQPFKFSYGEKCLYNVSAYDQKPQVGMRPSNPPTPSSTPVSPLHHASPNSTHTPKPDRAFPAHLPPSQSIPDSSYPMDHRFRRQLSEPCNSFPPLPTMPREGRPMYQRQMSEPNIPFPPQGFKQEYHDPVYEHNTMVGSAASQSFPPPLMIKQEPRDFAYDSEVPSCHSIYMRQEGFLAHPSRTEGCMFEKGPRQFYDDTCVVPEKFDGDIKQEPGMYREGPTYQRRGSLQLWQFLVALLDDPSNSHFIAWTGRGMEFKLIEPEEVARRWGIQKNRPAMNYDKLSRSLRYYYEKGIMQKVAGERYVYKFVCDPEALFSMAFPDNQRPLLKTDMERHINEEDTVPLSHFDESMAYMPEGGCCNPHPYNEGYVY
Another assay concerns the target T6, ERF (Homo sapiens, UniProt P50548 1-548).
T6 sequence: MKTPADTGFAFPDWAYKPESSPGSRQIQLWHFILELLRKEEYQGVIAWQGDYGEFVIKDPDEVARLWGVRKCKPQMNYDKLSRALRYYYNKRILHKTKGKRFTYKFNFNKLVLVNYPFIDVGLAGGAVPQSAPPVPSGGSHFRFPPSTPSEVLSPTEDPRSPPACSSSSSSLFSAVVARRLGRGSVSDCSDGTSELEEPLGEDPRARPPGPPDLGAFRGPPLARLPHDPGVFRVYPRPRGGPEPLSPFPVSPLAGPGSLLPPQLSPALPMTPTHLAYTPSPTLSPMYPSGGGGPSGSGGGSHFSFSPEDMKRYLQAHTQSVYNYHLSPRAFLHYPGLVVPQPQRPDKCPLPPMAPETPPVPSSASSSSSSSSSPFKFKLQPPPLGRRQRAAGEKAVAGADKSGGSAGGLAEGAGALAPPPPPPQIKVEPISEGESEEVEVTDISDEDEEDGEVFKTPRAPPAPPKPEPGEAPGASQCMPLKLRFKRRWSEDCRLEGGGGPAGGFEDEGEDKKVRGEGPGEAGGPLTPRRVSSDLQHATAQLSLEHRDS
To be noted: protein: recombinant; tags: N-terminal GST; dsDNA, one strand shown. In short, it runs like this: as §1

In another assay the target is T7, ETV3L (Homo sapiens, UniProt Q6ZN32 1-361).
T7 sequence: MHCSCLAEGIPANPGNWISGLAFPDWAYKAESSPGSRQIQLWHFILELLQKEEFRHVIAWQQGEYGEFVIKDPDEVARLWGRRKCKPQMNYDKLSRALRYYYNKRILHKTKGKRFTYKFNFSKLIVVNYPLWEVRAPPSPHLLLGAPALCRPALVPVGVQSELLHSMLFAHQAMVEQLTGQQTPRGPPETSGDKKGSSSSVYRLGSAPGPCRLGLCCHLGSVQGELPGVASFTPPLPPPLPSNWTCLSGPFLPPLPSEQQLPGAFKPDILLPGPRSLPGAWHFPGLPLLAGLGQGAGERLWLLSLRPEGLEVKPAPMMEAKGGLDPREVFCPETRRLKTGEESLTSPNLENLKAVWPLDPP
To be noted: protein: recombinant; tags: N-terminal GST; dsDNA, one strand shown. The procedure, abridged: as §1

Another assay deals with T8, ETS2 (Homo sapiens, UniProt P15036 1-469).
T8 sequence: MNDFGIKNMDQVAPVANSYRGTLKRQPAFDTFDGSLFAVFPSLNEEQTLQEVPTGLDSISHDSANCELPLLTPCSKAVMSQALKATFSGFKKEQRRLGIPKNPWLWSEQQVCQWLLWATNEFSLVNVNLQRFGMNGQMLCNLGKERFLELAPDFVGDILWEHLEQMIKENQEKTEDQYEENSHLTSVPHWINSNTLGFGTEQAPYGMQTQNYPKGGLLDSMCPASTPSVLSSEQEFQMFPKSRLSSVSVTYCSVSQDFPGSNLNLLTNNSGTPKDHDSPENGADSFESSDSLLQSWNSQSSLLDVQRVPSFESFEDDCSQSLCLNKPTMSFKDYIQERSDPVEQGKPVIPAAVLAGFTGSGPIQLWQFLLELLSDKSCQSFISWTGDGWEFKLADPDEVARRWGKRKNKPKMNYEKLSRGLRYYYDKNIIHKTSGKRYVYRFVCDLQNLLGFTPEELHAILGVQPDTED
To be noted: protein: recombinant; tags: N-terminal GST; dsDNA, one strand shown. The procedure, abridged: as §1

Another assay addresses T9, SPDEF (Homo sapiens, UniProt O95238 1-335).
T9 sequence: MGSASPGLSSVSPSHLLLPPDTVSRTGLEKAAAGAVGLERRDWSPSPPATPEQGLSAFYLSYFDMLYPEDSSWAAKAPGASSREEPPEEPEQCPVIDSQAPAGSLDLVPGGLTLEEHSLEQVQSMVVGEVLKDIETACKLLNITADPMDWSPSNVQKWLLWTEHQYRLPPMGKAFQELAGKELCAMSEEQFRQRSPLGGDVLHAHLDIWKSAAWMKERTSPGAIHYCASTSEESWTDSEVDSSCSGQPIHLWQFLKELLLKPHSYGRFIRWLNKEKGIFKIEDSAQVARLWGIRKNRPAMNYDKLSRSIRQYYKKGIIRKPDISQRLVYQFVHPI
To be noted: protein: recombinant; tags: N-terminal GST; dsDNA, one strand shown. The procedure, abridged:
as §1

Another assay has as its target T10, ETV7 (Homo sapiens, UniProt Q9Y603 1-341).
T10 sequence: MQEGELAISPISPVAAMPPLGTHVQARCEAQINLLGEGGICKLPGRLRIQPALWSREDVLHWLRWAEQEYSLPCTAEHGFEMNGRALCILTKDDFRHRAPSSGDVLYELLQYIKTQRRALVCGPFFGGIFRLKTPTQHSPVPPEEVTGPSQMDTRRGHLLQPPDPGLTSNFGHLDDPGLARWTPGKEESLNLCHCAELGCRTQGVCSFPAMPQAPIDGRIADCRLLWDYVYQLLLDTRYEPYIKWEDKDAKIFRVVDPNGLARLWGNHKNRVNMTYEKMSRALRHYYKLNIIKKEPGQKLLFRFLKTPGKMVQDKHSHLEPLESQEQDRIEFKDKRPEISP
To be noted: protein: recombinant; tags: N-terminal GST; dsDNA, one strand shown. The procedure, abridged:
as §1

In the next assay the target is T11, ELF5 (Homo sapiens, UniProt Q9UKW6-2 1-255).
T11 sequence: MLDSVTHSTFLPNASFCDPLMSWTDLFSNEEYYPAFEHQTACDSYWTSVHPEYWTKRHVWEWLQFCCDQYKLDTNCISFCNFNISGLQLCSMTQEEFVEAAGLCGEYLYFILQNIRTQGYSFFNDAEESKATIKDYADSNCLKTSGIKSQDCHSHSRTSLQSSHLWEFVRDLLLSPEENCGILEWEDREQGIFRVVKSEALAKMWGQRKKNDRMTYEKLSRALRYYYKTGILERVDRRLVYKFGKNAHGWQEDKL
To be noted: protein: recombinant; tags: N-terminal GST; dsDNA, one strand shown. The procedure, abridged:
as §1

A further assay addresses T12, ETV3 (Homo sapiens, UniProt P41162-2 1-143).
T12 sequence: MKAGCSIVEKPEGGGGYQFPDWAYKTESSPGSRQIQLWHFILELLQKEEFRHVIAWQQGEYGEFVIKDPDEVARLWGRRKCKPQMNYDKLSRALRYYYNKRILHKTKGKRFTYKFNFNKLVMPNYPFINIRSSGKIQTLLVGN
To be noted: protein: recombinant; tags: N-terminal GST; dsDNA, one strand shown. The procedure, abridged:
as §1

A further assay has as its target ETV6 (Homo sapiens, UniProt P41212 1-452). To be noted: protein: recombinant; tags: N-terminal GST; dsDNA, one strand shown. In short, it runs like this:
as §1

Chain of HSF1 (Q00613 whole entry): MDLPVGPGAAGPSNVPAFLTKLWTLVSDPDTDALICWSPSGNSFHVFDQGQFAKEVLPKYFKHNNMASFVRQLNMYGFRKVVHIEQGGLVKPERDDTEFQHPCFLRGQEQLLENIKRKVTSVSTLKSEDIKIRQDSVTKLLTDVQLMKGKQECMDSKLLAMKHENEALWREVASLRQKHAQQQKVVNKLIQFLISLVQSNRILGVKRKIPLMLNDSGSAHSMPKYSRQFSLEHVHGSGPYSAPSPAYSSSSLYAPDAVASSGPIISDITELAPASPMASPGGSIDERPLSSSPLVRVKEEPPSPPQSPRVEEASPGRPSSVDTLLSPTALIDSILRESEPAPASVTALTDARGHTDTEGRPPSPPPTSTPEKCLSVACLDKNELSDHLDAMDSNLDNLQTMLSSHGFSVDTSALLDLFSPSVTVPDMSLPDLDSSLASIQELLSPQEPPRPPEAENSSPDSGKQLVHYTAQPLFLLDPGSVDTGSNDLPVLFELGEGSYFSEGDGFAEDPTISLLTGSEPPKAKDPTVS
Chain of ETV5 (P41161 whole entry): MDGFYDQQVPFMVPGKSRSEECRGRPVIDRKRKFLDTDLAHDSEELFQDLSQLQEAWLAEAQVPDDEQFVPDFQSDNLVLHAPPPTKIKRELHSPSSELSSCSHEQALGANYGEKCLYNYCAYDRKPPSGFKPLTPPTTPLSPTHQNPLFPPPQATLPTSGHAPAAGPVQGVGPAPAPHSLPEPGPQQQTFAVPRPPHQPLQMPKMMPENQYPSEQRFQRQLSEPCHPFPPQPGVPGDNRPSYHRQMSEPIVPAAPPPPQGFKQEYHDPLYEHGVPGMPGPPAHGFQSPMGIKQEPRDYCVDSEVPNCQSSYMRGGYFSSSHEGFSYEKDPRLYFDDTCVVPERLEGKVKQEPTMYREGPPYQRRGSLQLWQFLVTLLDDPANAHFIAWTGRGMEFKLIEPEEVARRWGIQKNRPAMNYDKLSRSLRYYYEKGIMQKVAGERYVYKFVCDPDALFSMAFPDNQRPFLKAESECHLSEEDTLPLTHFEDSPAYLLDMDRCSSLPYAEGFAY
Chain of CRX (O43186 whole entry): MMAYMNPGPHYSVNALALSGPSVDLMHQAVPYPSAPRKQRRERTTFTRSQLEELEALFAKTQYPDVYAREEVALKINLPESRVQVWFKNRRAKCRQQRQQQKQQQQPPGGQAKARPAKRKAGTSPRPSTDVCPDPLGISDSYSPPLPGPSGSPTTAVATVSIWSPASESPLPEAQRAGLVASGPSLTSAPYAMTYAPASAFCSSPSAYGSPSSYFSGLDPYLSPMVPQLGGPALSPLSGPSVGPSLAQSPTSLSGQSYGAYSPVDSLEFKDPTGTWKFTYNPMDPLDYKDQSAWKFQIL
Chain of ETV6 (P41212 whole entry): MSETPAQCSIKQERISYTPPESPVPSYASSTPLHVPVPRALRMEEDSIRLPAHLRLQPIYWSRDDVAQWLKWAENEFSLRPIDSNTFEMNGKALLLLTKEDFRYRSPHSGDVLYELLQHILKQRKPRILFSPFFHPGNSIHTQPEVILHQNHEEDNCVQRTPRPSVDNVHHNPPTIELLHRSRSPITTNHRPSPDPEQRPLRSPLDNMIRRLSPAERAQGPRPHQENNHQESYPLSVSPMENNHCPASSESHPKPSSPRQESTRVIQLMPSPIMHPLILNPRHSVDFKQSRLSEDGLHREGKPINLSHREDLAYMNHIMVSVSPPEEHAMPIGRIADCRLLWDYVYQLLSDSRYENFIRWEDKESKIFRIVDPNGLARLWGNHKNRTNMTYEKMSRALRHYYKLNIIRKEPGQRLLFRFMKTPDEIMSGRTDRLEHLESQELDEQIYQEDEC
Chain of ELF4 (Q99607 whole entry): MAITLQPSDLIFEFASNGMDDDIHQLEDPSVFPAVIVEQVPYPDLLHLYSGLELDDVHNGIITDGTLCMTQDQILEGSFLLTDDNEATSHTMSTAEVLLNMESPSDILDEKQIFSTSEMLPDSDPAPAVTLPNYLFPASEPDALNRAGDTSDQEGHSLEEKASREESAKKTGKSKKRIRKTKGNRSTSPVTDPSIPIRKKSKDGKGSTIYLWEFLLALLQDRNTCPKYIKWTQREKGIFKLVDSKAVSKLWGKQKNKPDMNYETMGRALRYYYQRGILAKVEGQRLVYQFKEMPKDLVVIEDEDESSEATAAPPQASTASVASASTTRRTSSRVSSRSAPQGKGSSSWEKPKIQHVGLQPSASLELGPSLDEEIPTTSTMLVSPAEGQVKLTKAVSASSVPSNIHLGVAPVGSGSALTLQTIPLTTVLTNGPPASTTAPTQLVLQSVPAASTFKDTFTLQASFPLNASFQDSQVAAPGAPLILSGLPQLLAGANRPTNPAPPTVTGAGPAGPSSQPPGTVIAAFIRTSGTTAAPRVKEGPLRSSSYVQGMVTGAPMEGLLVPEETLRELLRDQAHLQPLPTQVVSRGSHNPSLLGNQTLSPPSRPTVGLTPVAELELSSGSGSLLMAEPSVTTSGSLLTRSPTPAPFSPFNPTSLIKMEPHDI

With TTCCCA, the binding signal in the assay with FEV is 1.16 fold enrichment (6-mer frequency, TF over GST control); with ETV5, 1.29 fold enrichment (6-mer frequency, TF over GST control); with HSF1, 1.08 fold enrichment (6-mer frequency, TF over GST control); with SPIC, 1.23 fold enrichment (6-mer frequency, TF over GST control); with ELF4 it was 1.26 fold enrichment (6-mer frequency, TF over GST control); in the assay with ELK4, 1.08 fold enrichment (6-mer frequency, TF over GST control). Also, the binding signal in the assay with ETV2 was 1.13 fold enrichment (6-mer frequency, TF over GST control); with ELF3, 1.27 fold enrichment (6-mer frequency, TF over GST control); with CRX, 1.16 fold enrichment (6-mer frequency, TF over GST control); in the assay with ETV1, 1.2 fold enrichment (6-mer frequency, TF over GST control); with ERF it was 1.24 fold enrichment (6-mer frequency, TF over GST control); with ETV3L, 1.25 fold enrichment (6-mer frequency, TF over GST control). Moreover, the binding signal is 1.15 fold enrichment (6-mer frequency, TF over GST control) with ETS2; 1.25 fold enrichment (6-mer frequency, TF over GST control) with SPDEF; 1.27 fold enrichment (6-mer frequency, TF over GST control) with ETV7; 1.42 fold enrichment (6-mer frequency, TF over GST control) with ELF5; 1.25 fold enrichment (6-mer frequency, TF over GST control) with ETV3; 1.33 fold enrichment (6-mer frequency, TF over GST control) with ETV6.
